Measurements as given in PubChem BioAssay (Tox21).
Results filed as inconclusive are left out. More than one record can exist for a structure, and the calls need not agree. Calls of active or inactive are those of the source. Calls come from the whole dose curve.

Tests used:
[1] = target: Acetylcholinesterase (Homo sapiens) (UniProt P22303); assay: Acetylcholinesterase (AChE) small molecule antagonists: colormetric cell-based qHTS assay (AID 1347395); note: nearly all actives have a fitted effect of over 30% in size
Chain of Acetylcholinesterase (Homo sapiens) (P22303 whole entry, looked up): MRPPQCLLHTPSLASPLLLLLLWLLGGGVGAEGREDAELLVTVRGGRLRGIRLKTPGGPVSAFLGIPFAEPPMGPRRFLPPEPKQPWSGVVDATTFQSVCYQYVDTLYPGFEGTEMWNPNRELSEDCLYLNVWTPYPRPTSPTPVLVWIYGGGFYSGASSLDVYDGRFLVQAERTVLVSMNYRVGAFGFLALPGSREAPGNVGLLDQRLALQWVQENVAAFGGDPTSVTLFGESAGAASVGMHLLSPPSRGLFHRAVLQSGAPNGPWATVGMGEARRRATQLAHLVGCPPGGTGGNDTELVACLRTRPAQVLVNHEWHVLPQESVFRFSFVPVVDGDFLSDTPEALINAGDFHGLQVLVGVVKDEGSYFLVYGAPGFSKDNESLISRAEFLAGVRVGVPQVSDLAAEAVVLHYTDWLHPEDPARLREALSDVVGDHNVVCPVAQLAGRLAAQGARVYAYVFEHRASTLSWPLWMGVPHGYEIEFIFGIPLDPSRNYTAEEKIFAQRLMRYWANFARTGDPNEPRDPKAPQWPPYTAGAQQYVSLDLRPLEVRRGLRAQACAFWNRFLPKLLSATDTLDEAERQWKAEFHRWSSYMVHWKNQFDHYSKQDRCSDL
Method in brief: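 Colorimetric readout: DTNB quantifies thiocholine from acetylthiocholine hydrolysed by endogenous AChE of SH-SY5Y cells (2,000/well, plated overnight). Compound pretreatment 30 min, substrate incubation 90 min, both 37 C.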

[2] = target: Acetylcholinesterase (Homo sapiens) (UniProt P22303); assay: Acetylcholinesterase (AChE) small molecule antagonists: enzyme-based qHTS assay (AID 1347397); settings: Potency: AChE enzyme activity inhibition; outcome: AChE enzyme activity inhibition; note: nearly all actives have a fitted effect of over 55% in size
Method in brief: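 rhAChE 50 mU/mL (dispensed) + cpd or DMSO, 30 min RT; add DTNB/acetylthiocholine cocktail, 10 min RT; colorimetric thiocholine readout. qHTS, 1536-well format.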

[3] = target: Acetylcholinesterase (Homo sapiens) (UniProt P22303); assay: Acetylcholinesterase (AChE) small molecule antagonists: fluorescence cell-based qHTS assay (AID 1347398); settings: Potency: AChE activity; outcome: AChE activity; note: nearly all actives have a fitted effect of over 50% in size
Method in brief: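 Read-out is Thiolite Green fluorescence at Ex/Em = 490/520 nm, formed by reaction with thiocholine released when cellular AChE in SH-SY5Y cells hydrolyzes acetylthiocholine. Compounds were preincubated 30 min at 37 C before substrate.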

[4] = target: Acetylcholinesterase (Homo sapiens) (UniProt P22303); assay: Acetylcholinesterase (AChE) small molecule antagonists: enzyme-based qHTS assay with human liver microsomes (AID 1347399); settings: Potency: qHTS inhibition; outcome: qHTS inhibition; note: nearly all actives have a fitted effect of over 60% in size
Method in brief: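 Recombinant human AChE (50 mU/mL in the enzyme mix) and human liver microsomes (0.25 mg/mL final) were preincubated with compound and NADPH (0.25 mg/mL final) for 30 min at 37 C. Acetylthiocholine/DTNB was then added; thiocholine was read colorimetrically after 10 min at room temperature.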
% is set by controls: 0 for no effect and ±100 for the full control effect; potency is the fitted concentration of half-maximal effect.

CCC(CC)C(=O)O
inactive: Potency [1] | Potency [2] | Potency [3] | Potency [4]

OC1CCCCC1
inactive: Potency [1] | Potency [2] | Potency [3] | Potency [4]

CC1(C)NC(=O)NC1=O
inactive: Potency [1] | Potency [2] | Potency [3] | Potency [4]

Nc1ccc(C(=O)Oc2ccccc2)c(O)c1
inactive: Potency [1] | Potency [2] | Potency [3] | Potency [4]

CC(=O)c1ccc(O)c(C(N)=O)c1
inactive: Potency [1] | Potency [2] | Potency [3] | Potency [4]

Cc1c(Cl)cccc1Cl
inactive: Potency [1] | Potency [2] | Potency [3] | Potency [4]

CCC(C(=O)NC(N)=O)c1ccccc1 (stereo not given)
inactive: Potency [1] | Potency [2] | Potency [3] | Potency [4]

CC(C)Oc1ccccc1O
inactive: Potency [1] | Potency [2] | Potency [3] | Potency [4]

COc1cc2ncnc(Nc3cccc(Cl)c3)c2cc1OC
inactive: activity, negative = inhibition [1] 5.54% [at 23.6 µM] | activity change, negative = inhibition [2] -0.138% [at 23.6 µM] | activity change, negative = inhibition [3] 1.23% [at 23.8 µM] | activity change, negative = inhibition [4] 1.05% [at 23.6 µM]

O=C1CCCC1
inactive: Potency [1] | Potency [2] | Potency [3] | Potency [4]

Oc1ccccc1O
inactive: Potency [1] | Potency [2] | Potency [3] | Potency [4]

CSc1ccc2c(c1)N(CCC1CCCCN1C)c1ccccc1S2 (stereo not given)
active: Potency [1] 70.7 µM | Potency [3] 31.6 µM
79.3 µM (active) and inactive: Potency [2]
inactive: Potency [4]

Cc1ccc(Cl)cc1
inactive: Potency [1] | Potency [2] | Potency [3] | Potency [4]

C#C[C@]1(O)CC[C@H]2[C@@H]3CCc4cc(OC)ccc4[C@H]3CC[C@@]21C
inactive: Potency [1] | Potency [2] | Potency [3] | Potency [4]

CC(C#N)(CCC(=O)O)N=NC(C)(C#N)CCC(=O)O (stereo not given)
inactive: Potency [1] | Potency [2] | Potency [3] | Potency [4]

C=C(C)C(=O)OCC(O)CO (stereo not given)
inactive: Potency [1] | Potency [2] | Potency [3] | Potency [4]

C=CC(C)CCC=C(C)C (stereo not given)
inactive: Potency [1] | Potency [2] | Potency [3] | Potency [4]

NS(=O)(=O)c1ccc(C(=O)O)cc1
inactive: Potency [1] | Potency [2] | Potency [3] | Potency [4]

O=S(O)O
inactive: activity, negative = inhibition [1] 0.406% [at 23.6 µM] | activity change, negative = inhibition [2] -0.777% [at 23.6 µM] | activity change, negative = inhibition [3] 0.464% [at 23.8 µM] | activity change, negative = inhibition [4] -0.486% [at 23.6 µM]

CCO[Si](OCC)(OCC)c1ccccc1
inactive: Potency [1] | Potency [2] | Potency [3] | Potency [4]

O=c1[nH]c2ccc(S(=O)CCN3CCC(Cc4ccc(F)cc4)CC3)cc2o1 (stereo not given)
active: Potency [1] 6.33 µM | Potency [2] 5.64 µM | Potency [3] 1.12 µM | Potency [4] 35.6 µM

OCCNCCO
inactive: Potency [1] | Potency [2] | Potency [3] | Potency [4]

Cc1cnc(NC(=O)C2=C(O)c3ccccc3S(=O)(=O)N2C)s1
inactive: Potency [1] | Potency [2] | Potency [3] | Potency [4]

C=C(C)C(=O)OCCCCCCCC(C)C
inactive: Potency [1] | Potency [2] | Potency [3] | Potency [4]

CC(C)N(C)C
inactive: Potency [1] | Potency [2] | Potency [3] | Potency [4]

CC(C)=CC1CC(C)CCO1 (stereo not given)
inactive: Potency [1] | Potency [2] | Potency [3] | Potency [4]

Cc1cccc(Oc2ccccc2)c1
inactive: Potency [1] | Potency [2] | Potency [3] | Potency [4]

CCCCOCCOC(=O)c1ccccc1C(=O)OCCOCCCC
inactive: Potency [1] | Potency [2] | Potency [3] | Potency [4]

COCCOCC(OC)OC
inactive: Potency [1] | Potency [2] | Potency [3] | Potency [4]

Cc1cc(SC2=C(O)C[C@@](CCc3ccc(N)cc3)(C(C)C)OC2=O)c(C(C)(C)C)cc1CO
inactive: Potency [1] | Potency [2] | Potency [3] | Potency [4]

CC(=O)OCC(=O)[C@H]1CC[C@H]2[C@@H]3CCC4=CC(=O)CC[C@]4(C)[C@H]3CC[C@]12C
inactive: Potency [1] | Potency [2] | Potency [3] | Potency [4]

Cc1cc(C)n(CO)n1
inactive: Potency [1] | Potency [2] | Potency [3] | Potency [4]

CN(C)CCCN
inactive: Potency [1] | Potency [2] | Potency [3] | Potency [4]

CCCCCCCO
inactive: Potency [1] | Potency [2] | Potency [3] | Potency [4]

O=C1Cc2cc(Cl)ccc2N1
inactive: Potency [1] | Potency [2] | Potency [3] | Potency [4]

C=CCCCCCCCCC=O
inactive: Potency [1] | Potency [2] | Potency [3] | Potency [4]

CC(C)OCC1CO1 (stereo not given)
inactive: Potency [1] | Potency [2] | Potency [3] | Potency [4]

CCCCCCOc1cc(C)c(O)c(C)c1C
inactive: Potency [1] | Potency [2] | Potency [3] | Potency [4]

O=C(Oc1ccccc1)c1ccc2ccccc2c1O
inactive: Potency [1] | Potency [2] | Potency [3] | Potency [4]

O=C1C(c2[nH]c3ccc(S(=O)(=O)O)cc3c2O)=Nc2ccc(S(=O)(=O)O)cc21
inactive: Potency [1] | Potency [2] | Potency [3] | Potency [4]

S=C(NC1CCCCC1)NC1CCCCC1
inactive: Potency [1] | Potency [2] | Potency [3] | Potency [4]

Cc1ccccc1Cl
inactive: Potency [1] | Potency [2] | Potency [3] | Potency [4]

Nc1nc(N)nc(-c2ccccc2)n1
inactive: Potency [1] | Potency [2] | Potency [3] | Potency [4]

O=C1c2ccccc2C(=O)c2c(O)c(O)cc(O)c21
inactive: Potency [1] | Potency [2] | Potency [3] | Potency [4]

CN1CN(C)CN(C)C1
inactive: Potency [1] | Potency [2] | Potency [3] | Potency [4]

Cc1ccc([N+](=O)[O-])c(N)c1
inactive: Potency [1] | Potency [2] | Potency [3] | Potency [4]

CC1(C)[C@H]2CC[C@](C)(C2)[C@H]1O
inactive: Potency [1] | Potency [2] | Potency [3] | Potency [4]

C=CC(C)(CCC=C(C)C)OC(=O)/C=C/c1ccccc1 (stereo not given)
inactive: Potency [1] | Potency [2] | Potency [3] | Potency [4]

CC(Oc1cc(Cl)ccc1Cl)C(=O)O (stereo not given)
inactive: Potency [1] | Potency [2] | Potency [3] | Potency [4]

COC(=O)N[C@H](C(=O)N[C@@H](Cc1ccccc1)[C@@H](O)CN(Cc1ccc(-c2ccccn2)cc1)NC(=O)[C@@H](NC(=O)OC)C(C)(C)C)C(C)(C)C
inactive: Potency [1] | Potency [2] | Potency [3] | Potency [4]

CC[C@H](C)[C@@H](C(=O)O)n1sc2ccccc2c1=O
inactive: Potency [1] | Potency [2] | Potency [3] | Potency [4]

CCCCC1CCC(=O)O1 (stereo not given)
inactive: Potency [1] | Potency [2] | Potency [3] | Potency [4]

NC[C@H]1O[C@H](O[C@H]2[C@H](O)[C@@H](O[C@H]3O[C@H](CO)[C@@H](O)[C@H](N)[C@H]3O)[C@H](N)C[C@@H]2N)[C@H](N)[C@@H](O)[C@@H]1O
inactive: activity, negative = inhibition [1] 1.64% [at 23.6 µM] | activity change, negative = inhibition [2] 0.27% [at 23.6 µM] | activity change, negative = inhibition [3] 4.18% [at 23.8 µM] | activity change, negative = inhibition [4] 3.75% [at 23.6 µM]

Nc1nc(N)c2nc(-c3ccccc3)c(N)nc2n1
inactive: Potency [1] | Potency [2] | Potency [3] | Potency [4]

CSc1nnc(C(C)(C)C)c(=O)[nH]1
inactive: Potency [1] | Potency [2] | Potency [3] | Potency [4]

CCOc1cc(OCC)c(C(=O)CCC(=O)O)cc1OCC
inactive: Potency [1] | Potency [2] | Potency [3] | Potency [4]

CCCCC(CC)CCC(CC(C)C)OS(=O)(=O)O (stereo not given)
inactive: Potency [1] | Potency [2] | Potency [3] | Potency [4]

c1ccc2cnccc2c1
inactive: Potency [1] | Potency [2] | Potency [3] | Potency [4]

CC(=O)Oc1ccccc1C(=O)Nc1ncc([N+](=O)[O-])s1
inactive: Potency [1] | Potency [2] | Potency [3] | Potency [4]

O=C(O)Cc1ccccc1Oc1ccc(Cl)cc1Cl
inactive: Potency [1] | Potency [2] | Potency [3] | Potency [4]
